# Screening data from PubChem.
# Hits are enriched below; roughly 8.3% of the tested compounds scored in any of these assays.
# HCV inh = inhibitors of hepatitis C virus infection. AID 651820. 340,000 tested, 3.4% active. Huh7.5.1 HCVcc-Cre infection, luciferase reporter, 44 h. Potency, µM (highest dose often 41.8 µM), most hits filed as inhibitors
#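 Reporter virus HCVcc-Cre (~0.5 moi) infects cells exposed to compound; seeding density 1,000 cells/well with 4 h settling beforehand. Luminescence, 15 sec read, taken 44 h post-infection following a 15 min RT substrate incubation.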
# FBPA Giardia inh = blocks Giardia fructose-bisphosphate aldolase activity | purified Giardia FBPA | Potency, µM (top dose mostly 59.6 µM), most hits filed as inhibitors | 290,000 tested, 0.71% active; also: nearly all actives have a fitted effect of over 55% in size
# Target sequence (A8B2U2 whole entry, looked up): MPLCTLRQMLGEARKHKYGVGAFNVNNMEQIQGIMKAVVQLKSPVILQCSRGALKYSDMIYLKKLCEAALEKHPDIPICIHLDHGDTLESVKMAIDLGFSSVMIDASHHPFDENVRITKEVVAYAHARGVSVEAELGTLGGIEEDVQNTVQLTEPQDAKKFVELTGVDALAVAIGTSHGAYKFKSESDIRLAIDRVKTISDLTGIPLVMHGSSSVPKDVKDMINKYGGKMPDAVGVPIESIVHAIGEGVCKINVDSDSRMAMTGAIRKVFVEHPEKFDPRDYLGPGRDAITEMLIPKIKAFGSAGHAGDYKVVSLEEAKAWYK
#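 Giardia FBPA (40 nM reagent) was preincubated 10 min at RT with compound (up to 57.5 uM final), then substrate plus GAPDH/TPI/NAD/arsenate coupling system with diaphorase/resazurin was added; resorufin fluorescence (525/598 nm) was read after 20 min.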
# HCMV antiviral = blocks human cytomegalovirus replication; HFF cells, HCMV-luciferase reporter, 72 h; active compounds read low; activity change, negative = inhibition, % at 57.5 µM; 410,000 tested, 4.5% active; in the data active = activity change below about -60%; inconclusive = no clear call, values can overlap the other calls; inactive = above about -39%
#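 Two compound doses tested in HFFs infected with HCMV-luciferase, MOI 1 PFU/cell, 72 h at 37C. Lysate luminescence read with OneGlo; data normalized against buffer-only and 10uM Salinomycin inhibitor controls.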
# LASV entry inh = Lassa virus entry inhibition. Lassa virus pseudotype entry inhibition, cell reporter. Potency, µM (doses to about 37.9 µM), hits mostly inhibitors. 300,000 tested, 1.2% active; calls by dose curve; tested in HEK293 cells; also: nearly all actives have a fitted effect of over 50% in size
# MARV entry inh = inhibitors of Marburg virus binding or cell entry; Potency, µM (doses to about 37.8 µM), most hits filed as inhibitors; AID 540276; 300,000 tested, 1.8% active; Marburg virus pseudotyped entry inhibition, cell reporter; calls by dose curve; tested in HEK293 cells
# FMDV antiviral = antivirals against foot and mouth disease virus; FMDV antiviral cell-based qHTS; Potency, µM (series often up to 57.9 µM), usual class: inhibitors; 410,000 tested, 1.2% active; calls by dose curve; tested in HEK293T cells; also: read-out not given here; nearly all actives have a fitted effect of over 45% in size
# A number is an active result; – = inactive; ? = inconclusive; · = not tested or not shown; + = active, no number; ! = repeats disagree; [ ] = dose if it differs, or a comment. Unless noted, calls follow the shape of the dose curve; as a rule, active = well fitted curve in the direction sought with a large enough effect; inconclusive = small, poorly fitted or top-dose-only effect, or another doubt; inactive = no such curve, though single readings can be large; an effect the other way counts as inactive or inconclusive.
SMILES,HCV inh,FBPA Giardia inh,HCMV antiviral,LASV entry inh,MARV entry inh,FMDV antiviral
CCn1c2ccccc2c2cc(NC(=O)CN(C)CC(=O)Nc3ccc(N4CCOCC4)cc3)ccc21,11µM,–,?,·,·,–
Clc1ccc(C2=NNC(=NCc3ccccc3)SC2)cc1,–,–,-78.8,–,?,–
CC(C)(C)c1ccc(S(=O)(=O)N[C@H]2CC[C@@H](n3cc(C(=O)N4CCCC4)nn3)CC2)cc1,·,·,·,·,·,–
CC1Sc2ccc(S(=O)(=O)NCCc3ccccc3)cc2NC1=O (centres undefined),–,·,+,·,·,–
O=C([C@@H]1C[C@@H](Sc2nc3ccccc3[nH]2)CN1Cc1ccc(Cl)cc1)N1CCN(c2ccccc2F)CC1,·,·,·,·,·,–
O=c1c(CCc2ccccc2)nc2cnc(Nc3ccccc3)nc2n1Cc1cccs1,·,–,·,·,·,–
CCn1c2ccccc2c2cc(NC(=O)COc3ccc(OC)cc3)ccc21,?,–,–,–,?,–
CCOc1ccc(S(=O)(=O)N2CCC(C(=O)N3CCN(c4ccccc4F)CC3)CC2)cc1C,?,·,–,7.1µM,?,–
N#Cc1cc(S(=O)(=O)c2ccc(F)cc2)c(N)[nH]c1=O,–,?,-69.9,·,·,–
CC(C)c1cnc2c(c1SCC(=O)Nc1cccc([N+](=O)[O-])c1)c(=O)n(C)c(=O)n2C,·,·,–,–,·,–
Brc1ccc2c(c1)C(c1cccs1)=NNC(c1cccnc1)=N2,–,–,–,–,?,–
O=C(NCc1cc(F)cc2c1OCCO2)[C@H]1C[C@@H]1[C@H](NP(=O)(c1ccccc1)c1ccccc1)c1ccccc1,·,–,·,·,·,·
Cc1ccccc1-c1nc(CS(=O)(=O)CC(=O)N(C)C2CCCCC2)c(C)o1,11.2µM!,–,–,·,–,?
Cc1csc2c(N3CCN(C(=O)NC(C)(C)C)CC3)ncnc12,?,–,–,–,–,–
CC(=O)N1CC=CC1(CC(C)C)C(=O)O (centres undefined),·,–,·,·,·,·
C/C=C(/C)C(=O)O[C@@H]1c2c(ccc3ccc(=O)oc23)OC(C)(C)[C@@H]1OC(=O)/C(C)=C\C,22.4µM,–,–,?,?,?
CCOC(=O)c1c(NC(C)=O)sc2c1CCN(Cc1ccccc1)C2,?,?,–,·,·,–
CCN(C(=O)CSc1nc2ccccc2n1CC(=O)N1CCCC(C)C1)c1ccccc1 (centres undefined),·,·,–,–,·,–
CCOC(=O)c1c(NC(=O)CSc2nnc3c(n2)[nH]c2ccccc23)sc2c1CCN(C)C2,7.08µM,·,–,–,?,–
O=c1c2cc(Br)ccc2[nH]c(=S)n1-c1ccccc1,–,–,–,–,–,–
Cc1ccc(Nc2nc(N/N=C\c3ccc4c(c3)OCO4)nc(N3CCOCC3)n2)cc1,11.2µM,–,?,?,?,–
CC(=O)O[C@H]1C(=O)[C@@]2(C)[C@H]([C@H](OC(=O)c3ccccc3)[C@]3(O)C[C@H](OC(=O)[C@H](O)C(NC(=O)c4ccccc4)c4ccccc4)C(C)=C1C3(C)C)[C@]1(OC(C)=O)CO[C@@H]1C[C@@H]2O (some centres undefined),?,–,-83,·,·,–
C[C@@H]1CN([C@@H](C)CO)C(=O)CCCn2cc(nn2)CO[C@H]1CN(C)S(C)(=O)=O,·,·,–,·,·,·
CC(C)=CCCC(C)=CCON=C1C[C@@H](O)[C@@H](O)[C@@H]2[C@H]3C(=O)N(c4cccc(Oc5ccccc5)c4)C(=O)[C@@H]3CC[C@H]12,·,·,·,·,–,·
COc1ccc(OCCSc2ccc(S(=O)(=O)N3CCCC3)cn2)cc1,11µM,·,–,·,·,?
SMILES,HCV inh,FBPA Giardia inh,HCMV antiviral,LASV entry inh,MARV entry inh,FMDV antiviral
Cc1ccc(C)c(Oc2cc(NC(=O)CCCn3nc(C)c([N+](=O)[O-])c3C)cc([N+](=O)[O-])c2)c1,13µM,–,-88,?,?,–
COc1cc(-c2cnc3c(NC=O)cc(-c4ccc(C)cc4)cn23)cc(OC)c1OC,·,·,-76.1,·,·,–
c1ccc(CN=C2NN=C(c3ccccc3)CS2)cc1,?,–,–,–,?,–
CCO[C@H]1c2c(ccc3ccc(=O)oc23)OC(C)(C)[C@@H]1O,2.82µM,·,–,·,·,–
COc1cccc([C@@H]2Oc3ccc(OC)cc3C[C@H]2OC(=O)NCc2ccco2)c1,·,–,·,·,·,·
COC1=C[C@H](C(=O)NCCNC(C)=O)[C@@]2(C)Cc3ccccc3[C@@H]2CC1=O,·,·,·,?,–,·
CC(CCc1ccccc1)NC(=S)NC(=O)c1ccco1 (centres undefined),–,–,–,?,–,–
